Measurements published in PubChem BioAssay (Tox21).
Records with an inconclusive call do not appear. Where a call stands in place of a potency, no number is given. Calls of active or inactive are those of the source. Calls follow the shape of the dose curve; as a rule, active = well fitted cell-killing curve with a large enough effect in the repeat runs; inconclusive = weak or mixed curves, or effect the other way; inactive = flat fitted curve, though single readings scatter.

Assay: qHTS assay to identify small molecule agonists of the androgen receptor (AR) signaling pathway in the presence of an antagonist - cell viability counter screen (AID 1259379); also: nearly all actives have a fitted effect of over 25% in size
Conditions: MDA-kb2 viability, CellTiter-Fluor, 16 h; series mostly up to 92.4 µM
Outline: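 MDA-kb2 viability measured by CellTiter-Fluor fluorescence in the same wells as the luciferase signal; nilutamide 3.0uM final; 15-point compound titration; 16 hr at 37C.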
Potency is read from the fitted curve at half-maximal effect.

Row | SMILES | Potency
1 | C=CC(=O)[O-].C=CC(=O)[O-].[Zn+2] | inactive
2 | CN(C(=O)CN(CCO)CC(=O)N(C)C(C)(C)Cc1ccccc1)C(C)(C)Cc1ccccc1 | inactive
3 | CN1CCCN=C1COC(=O)C(O)(c1ccccc1)C1CCCCC1 (stereo unspecified) | inactive
4 | CCC(=O)C1CC(C(C)C)CC=C1C (stereo unspecified) | inactive
5 | C=C1c2cccc(O)c2C(O)=C2C(=O)[C@]3(O)C(O)=C(C(N)=O)C(=O)[C@@H](N(C)C)[C@@H]3[C@@H](O)[C@H]12 | inactive
6 | CC/C=C1/OC(=O)c2ccccc21 | inactive
7 | CC1=C(Br)C(=O)C(Br)=C/C1=C(/c1ccccc1S(=O)(=O)O)c1cc(Br)c(O)c(Br)c1C | 18.6 µM (active)
8 | C/C=C/C=C/C=O | inactive
9 | OCCOCC#CCOCCO | inactive
10 | O=c1[nH]ncc2ccccc12 | inactive
11 | CC(CCC(=O)O)C(=O)O (stereo unspecified) | inactive
